Data from PubChem BioAssay AID1159580 (chemical genetic matrix, 2015).
Values joined by “and” are separate entries in the source; they are usually repeats but may differ in a detail not shown here. Identical values can stand only once. About 2,000 (36%) of roughly 5,500 compounds were called active. Not shown: some 18% with an inconclusive outcome. No stated cut-off is given here; in the data, active means normalized growth mostly below about 0.91 (no sharp cut-off); inconclusive means no clear call, values can overlap the other calls; inactive means mostly above about 0.92. Some of the results follow.

Assay: chemical genetic growth profiling, strain panel (AID 1159580);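 further: tested at 20 µM; growth read once vehicle control cultures reached saturation at 30 °C; 1 = growth at the plate median or of vehicle wells; lower values mean less growth of the strain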
Settings: growth OD
[1] = S. cerevisiae deletion strains, locus YDL101C, strain DUN1, active compounds read low
[2] = S. cerevisiae deletion strains, locus YHR030C, strain SLT2, active compounds read low
[3] = S. cerevisiae deletion strains, locus YHR079C, strain IRE1, active compounds read low
[4] = S. cerevisiae deletion strains, locus YJL095W, strain BCK1, active compounds read low
[5] = S. cerevisiae deletion strains, locus YJR066W, strain TOR1, active compounds read low
[6] = S. cerevisiae deletion strains, locus YLR113W, strain HOG1, active compounds read low
[7] = S. cerevisiae deletion strains, locus YNL183C, strain NPR1, active compounds read low
[8] = S. cerevisiae deletion strains, locus YOR061W, strain CKA2, active compounds read low
[9] = S. cerevisiae deletion strains, locus YOR231W, strain MKK1, active compounds read low
[10] = S. cerevisiae deletion strains, locus YPL256C, strain CLN2, active compounds read low

Measured: normalized growth

NNC(=O)COc1ccc(C2SCCS2)cc1
inactive: S. cerevisiae deletion strains, locus YBL105C, strain PKC1, active compounds read low 0.962 | S. cerevisiae deletion strains, locus YBR135W, strain CKS1, active compounds read low 0.954 | S. cerevisiae deletion strains, locus YBR136W, strain MEC1, active compounds read low 0.986 | S. cerevisiae deletion strains, locus YBR160W, strain CDC28, active compounds read low 0.96 | S. cerevisiae deletion strains, locus YDL017W, strain CDC7, active compounds read low 0.971 | S. cerevisiae deletion strains, locus YDL028C, strain MPS1, active compounds read low 0.964 | S. cerevisiae deletion strains, locus YDL108W, strain KIN28, active compounds read low 0.97 | S. cerevisiae deletion strains, locus YDR052C, strain DBF4, active compounds read low 0.969 | S. cerevisiae deletion strains, locus YDR226W, strain ADK1, active compounds read low 0.962 | S. cerevisiae deletion strains, locus YFR003C, strain YPI1, active compounds read low 0.974 | S. cerevisiae deletion strains, locus YFR028C, strain CDC14, active compounds read low 0.973 | S. cerevisiae deletion strains, locus YIL147C, strain SLN1, active compounds read low 0.969 | S. cerevisiae deletion strains, locus YJR016C, strain ILV3, active compounds read low 0.939 | S. cerevisiae deletion strains, locus YKL193C, strain SDS22, active compounds read low 0.927 | S. cerevisiae deletion strains, locus YMR001C, strain CDC5, active compounds read low 0.95 | S. cerevisiae deletion strains, locus YNL006W, strain LST8, active compounds read low 0.945 | S. cerevisiae deletion strains, locus YNL161W, strain CBK1, active compounds read low 0.941 | S. cerevisiae deletion strains, locus YNL222W, strain SSU72, active compounds read low 0.934 | S. cerevisiae deletion strains, locus YOR329C, strain SCD5, active compounds read low 0.972 | S. cerevisiae deletion strains, locus YPL209C, strain IPL1, active compounds read low 0.965 | S. cerevisiae deletion strains, locus YPR025C, strain CCL1, active compounds read low 0.954
active: [1] 0.337 | S. cerevisiae deletion strains, locus YDL214C, strain PRR2, active compounds read low 0.16 | S. cerevisiae deletion strains, locus YDR477W, strain SNF1, active compounds read low 0.197 | S. cerevisiae deletion strains, locus YER123W, strain YCK3, active compounds read low 0.148 | S. cerevisiae deletion strains, locus YER133W, strain GLC7, active compounds read low 0.4 | S. cerevisiae deletion strains, locus YFR019W, strain FAB1, active compounds read low 0.144 | S. cerevisiae deletion strains, locus YGR040W, strain KSS1, active compounds read low 0.233 | S. cerevisiae deletion strains, locus YGR052W, strain FMP48, active compounds read low 0.152 | S. cerevisiae deletion strains, locus YGR092W, strain DBF2, active compounds read low 0.13 | [2] 0.104 | [3] 0.127 | S. cerevisiae deletion strains, locus YHR082C, strain KSP1, active compounds read low 0.188 | S. cerevisiae deletion strains, locus YHR205W, strain SCH9, active compounds read low 0.162 | [4] 0.128 | S. cerevisiae deletion strains, locus YJL157C, strain FAR1, active compounds read low 0.163 | S. cerevisiae deletion strains, locus YJR066W, strain TOR1 (second series), active compounds read low 0.156 | [5] 0.159 | S. cerevisiae deletion strains, locus YKL048C, strain ELM1, active compounds read low 0.215 | S. cerevisiae deletion strains, locus YKL067W, strain YNK1, active compounds read low 0.141 | S. cerevisiae deletion strains, locus YKL101W, strain HSL1, active compounds read low 0.153 | S. cerevisiae deletion strains, locus YKL203C, strain TOR2, active compounds read low 0.209 | [6] 0.171 | S. cerevisiae deletion strains, locus YLR133W, strain CKI1, active compounds read low 0.194 | S. cerevisiae deletion strains, locus YLR403W, strain SFP1, active compounds read low 0.152 | S. cerevisiae deletion strains, locus YML070W, strain DAK1, active compounds read low 0.145 | S. cerevisiae deletion strains, locus YMR205C, strain PFK2 (second series), active compounds read low 0.151 | S. cerevisiae deletion strains, locus YMR277W, strain FCP1, active compounds read low 0.85 | S. cerevisiae deletion strains, locus YNL020C, strain ARK1, active compounds read low 0.195 | [7] 0.187 | S. cerevisiae deletion strains, locus YNL207W, strain RIO2, active compounds read low 0.829 | S. cerevisiae deletion strains, locus YNL307C, strain MCK1 (second series), active compounds read low 0.157 | S. cerevisiae deletion strains, locus YOL136C, strain PFK27, active compounds read low 0.159 | [8] 0.115 | S. cerevisiae deletion strains, locus YOR119C, strain RIO1, active compounds read low 0.183 | [9] 0.159 | S. cerevisiae deletion strains, locus YPL031C, strain PHO85, active compounds read low 0.201 | S. cerevisiae deletion strains, locus YPL153C, strain RAD53, active compounds read low 0.181 | S. cerevisiae deletion strains, locus YPL204W, strain HRR25, active compounds read low 0.234 | [10] 0.173 | S. cerevisiae deletion strains, locus YPR106W, strain ISR1, active compounds read low 0.575 | S. cerevisiae deletion strains, locus YPR111W, strain DBF20, active compounds read low 0.608 | S. cerevisiae deletion strains, strain NNK1, active compounds read low 0.24

CCN(CC)CCNC(=O)COc1ccc(OC)cc1
inactive: S. cerevisiae deletion strains, locus YAL013W, strain DEP1, active compounds read low 1 | S. cerevisiae deletion strains, locus YBR021W, strain FUR4, active compounds read low 1.01 | S. cerevisiae deletion strains, locus YBR229C, strain ROT2, active compounds read low 0.995 | S. cerevisiae deletion strains, locus YCL029C, strain bik1, active compounds read low 0.983 | S. cerevisiae deletion strains, locus YDL035C, strain GPR1, active compounds read low 1.02 | S. cerevisiae deletion strains, locus YDL074C, strain BRE1, active compounds read low 0.989 | [1] 0.993 | S. cerevisiae deletion strains, locus YDL134C, strain PPH21, active compounds read low 1.01 | S. cerevisiae deletion strains, locus YDL185W, strain tfp1, active compounds read low 0.964 | S. cerevisiae deletion strains, locus YDL192W, strain arf1, active compounds read low 0.995 | S. cerevisiae deletion strains, locus YDR101C, strain arx1, active compounds read low 0.973 | S. cerevisiae deletion strains, locus YDR150W, strain NUM1, active compounds read low 0.993 | S. cerevisiae deletion strains, locus YDR162C, strain NBP2, active compounds read low 1.01 | S. cerevisiae deletion strains, locus YDR318W, strain mcm21, active compounds read low 0.988 | S. cerevisiae deletion strains, locus YDR388W, active compounds read low 0.997 | S. cerevisiae deletion strains, locus YDR502C, strain sam2, active compounds read low 1.01 | S. cerevisiae deletion strains, locus YEL061C, strain CIN8, active compounds read low 1 | S. cerevisiae deletion strains, locus YER110C, active compounds read low 0.989 | S. cerevisiae deletion strains, locus YER155C, strain BEM2, active compounds read low 0.998 | S. cerevisiae deletion strains, locus YER167W, strain BCK2, active compounds read low 1.01 | S. cerevisiae deletion strains, locus YGL078C, strain dbp3, active compounds read low 0.997 | S. cerevisiae deletion strains, locus YGL086W, strain mad1, active compounds read low 1.02 | S. cerevisiae deletion strains, locus YGL248W, strain PDE1, active compounds read low 0.995 | S. cerevisiae deletion strains, locus YGR078C, strain PAC10, active compounds read low 0.992 | S. cerevisiae deletion strains, locus YGR135W, strain pre9, active compounds read low 1.01 | S. cerevisiae deletion strains, locus YGR229C, strain SMI1, active compounds read low 1.01 | S. cerevisiae deletion strains, locus YGR252W, strain gcn5, active compounds read low 1.15 | [2] 0.995 and 0.975 | S. cerevisiae deletion strains, locus YHR079C, strain IRE1 (second series), active compounds read low 0.986 | [3] 0.965 | S. cerevisiae deletion strains, locus YHR094C, strain hxt1, active compounds read low 0.981 | S. cerevisiae deletion strains, locus YHR129C, strain ARP1, active compounds read low 0.994 | S. cerevisiae deletion strains, locus YHR200W, strain rpn10, active compounds read low 0.989 | S. cerevisiae deletion strains, locus YIL066C, strain RNR3, active compounds read low 0.999 | S. cerevisiae deletion strains, locus YIL073C, strain SPO22, active compounds read low 0.974 | S. cerevisiae deletion strains, locus YIL125W, strain kgd1, active compounds read low 1 | S. cerevisiae deletion strains, locus YIR030C, strain dcg1, active compounds read low 0.999 | [4] 0.983 and 0.978 | S. cerevisiae deletion strains, locus YJL134W, strain LCB3, active compounds read low 0.994 | S. cerevisiae deletion strains, locus YJL168C, strain set2, active compounds read low 0.981 | S. cerevisiae deletion strains, locus YJL187C, strain SWE1 (second series), active compounds read low 0.984 | S. cerevisiae deletion strains, locus YJR043C, strain POL32, active compounds read low 0.971 | [5] 0.939 | S. cerevisiae deletion strains, locus YJR075W, strain HOC1, active compounds read low 0.983 | S. cerevisiae deletion strains, locus YKL009W, strain mrt4, active compounds read low 1.02 | S. cerevisiae deletion strains, locus YKL068W, active compounds read low 0.983 | S. cerevisiae deletion strains, locus YKL085W, strain MDH1 (second series), active compounds read low 0.981 | S. cerevisiae deletion strains, locus YKL085W, strain MDH1, active compounds read low 0.981 | S. cerevisiae deletion strains, locus YKL190W, strain CNB1, active compounds read low 0.997 | S. cerevisiae deletion strains, locus YKR001C, strain vps1, active compounds read low 1.02 | S. cerevisiae deletion strains, locus YLR039C, strain RIC1, active compounds read low 1.06 | S. cerevisiae deletion strains, locus YLR058C, strain SHM2, active compounds read low 1 | S. cerevisiae deletion strains, locus YLR102C, strain apc9, active compounds read low 0.991 | [6] 0.969 | S. cerevisiae deletion strains, locus YLR262C, strain YPT6, active compounds read low 1.05 | S. cerevisiae deletion strains, locus YLR268W, strain sec22, active compounds read low 0.96 | S. cerevisiae deletion strains, locus YLR330W, strain CHS5, active compounds read low 0.989 | S. cerevisiae deletion strains, locus YLR342W, strain FKS1 (second series), active compounds read low 1.06 | S. cerevisiae deletion strains, locus YLR371W, strain rom2, active compounds read low 0.99 | S. cerevisiae deletion strains, locus YLR418C, strain cdc73, active compounds read low 1.01 | S. cerevisiae deletion strains, locus YML016C, strain PPZ1, active compounds read low 1.01 | S. cerevisiae deletion strains, locus YML032C, strain rad52, active compounds read low 0.97 | S. cerevisiae deletion strains, locus YML124C, strain tub3, active compounds read low 0.996 | S. cerevisiae deletion strains, locus YMR078C, strain ctf18, active compounds read low 0.978 | S. cerevisiae deletion strains, locus YMR223W, strain ubp8, active compounds read low 1.04 | S. cerevisiae deletion strains, locus YMR263W, strain SAP30, active compounds read low 0.982 | S. cerevisiae deletion strains, locus YMR307W, strain GAS1, active compounds read low 1.05 | S. cerevisiae deletion strains, locus YNL067W, strain RPL9B, active compounds read low 0.97 | S. cerevisiae deletion strains, locus YNL128W, strain TEP1, active compounds read low 0.994 | S. cerevisiae deletion strains, locus YNL153C, strain GIM3, active compounds read low 0.988 | [7] 0.937 | S. cerevisiae deletion strains, locus YNL233W, strain BNI4, active compounds read low 1.01 | S. cerevisiae deletion strains, locus YNL250W, strain rad50, active compounds read low 0.993 | S. cerevisiae deletion strains, locus YNL271C, strain bni1, active compounds read low 0.987 | S. cerevisiae deletion strains, locus YNL298W, strain CLA4, active compounds read low 0.993 | S. cerevisiae deletion strains, locus YNL307C, strain MCK1, active compounds read low 0.999 | S. cerevisiae deletion strains, locus YNL322C, strain KRE1, active compounds read low 0.992 | S. cerevisiae deletion strains, locus YNR052C, strain pop2, active compounds read low 0.984 | S. cerevisiae deletion strains, locus YOL006C, strain TOP1, active compounds read low 1.01 | S. cerevisiae deletion strains, locus YOL012C, strain htz1 0.754 | S. cerevisiae deletion strains, locus YOL147C, strain pex11, active compounds read low 0.997 | [8] 1.01 | S. cerevisiae deletion strains, locus YOR069W, strain VPS5, active compounds read low 0.998 | S. cerevisiae deletion strains, locus YOR136W, strain idh2, active compounds read low 1.01 | S. cerevisiae deletion strains, locus YOR144C, strain elg1, active compounds read low 0.998 | S. cerevisiae deletion strains, locus YOR184W, strain ser1, active compounds read low 0.983 | [9] 0.964 | S. cerevisiae deletion strains, locus YOR316C, strain cot1, active compounds read low 0.981 | S. cerevisiae deletion strains, locus YPL055C, strain LGE1, active compounds read low 0.949 | S. cerevisiae deletion strains, locus YPL241C, strain CIN2, active compounds read low 1.01 | [10] 0.972 | S. cerevisiae deletion strains, locus YPR119W, strain clb2, active compounds read low 0.99 | S. cerevisiae deletion strains, locus YPR141C, strain kar3, active compounds read low 0.992 | S. cerevisiae deletion strains, locus YPR163C, strain tif3, active compounds read low 0.994 | S. cerevisiae deletion strains, locus YPR167C, strain met16, active compounds read low 0.975 | S. cerevisiae deletion strains, strain wtn01, active compounds read low 0.962 | S. cerevisiae strains, strain wild type, active compounds read low 1
